Measured values from PubChem BioAssay AID1508600 (Functional Genomics Laboratory (NCATS/FGL), 2020).
In all, about 53,000 sequences went through this assay and about 3,700 (7%) were called active. This is one part of a sample in which actives are shown more often than they occur. Unmarked numbers belong to inactive results.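 The calls were made as follows: active = gene knockdowns whose robust z-score for IL-1 alpha signal is at least 2 or at most -2, so actives lie on both sides; inactive = the rest.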

test: Components of the Cytosolic LPS Sensing Pathway: Gene Identification via Genome-wide siRNA Screen; conditions: RAW264.7 macrophages, IL-1a HTRF, actives lie on both sides, screened at 100 nM (by protocol), cells primed 5 h with Pam3CSK4 first;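 also: robust z of the log signal after scaling to non-targeting control siRNA wells of the plate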
In short: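 RAW264.7; siRNA 100 nM final, RNAiMAX, 48h 37 degrees C; Pam3CSK4 5 h; LipidA + TransIT-TKO 24 h; IL-1a HTRF; CellTiter-Glo viability; robust z vs negative-control median.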

Sequence	z-score
GGAAACACCAGAGAAGUCCTT against Etf1	-0.56
GCAAAUGAAUCAUGGGUGGTT against Rnf141	0.116
CGAAAACUUCAUAGCUACATT against Hmg20a	-1.95
GGAAGGUGAAGCCAGUUUCTT against Traf3ip2	2.02 (active)
GGCCGAAUUGUGUCUUGGUTT against Dnmt3a	-1.71
GGAAAAUGUGAAACAGCUATT against Dhx40	-0.873
GGCGCAACGAAUAAAAAUATT against D630023F18Rik	-0.581
GCUCAGCAAUACUUCCUACTT against Itgal	-0.188
CGAGGAGAAUUUGUAAUGATT against Etfrf1	-0.554
GGUGGUUCUGGUGUACAGUTT against Nxf1	-1.98
GCACAUGCAUGGCUCUAAGTT against Hinfp	0.779
GCAUGAAUUUUGCACGGACTT against Rad18	1.04
GGGCCAUGGAUAAGAAAAATT against Psmc5	-2.61 (active)
GCUCACCUGAGUCAAUGAUTT against Nr5a2	-2.25 (active)
GGGUGUACAGAGGAUCCGATT against Atp2a3	0.187
GGCUUUCGCUAGAAAACUCTT against Sftpc	0.531
GCUUAUAGUUCAGUUUUUGTT against Ints8	0.835
GCUGUCGACUUUAAAAGGUTT against Pcdhga7	-0.356
GGAAUGUUAACAAAGAGCATT against Sgcb	0.8
GGCACCAAUUACAAGAAAATT against V1rg10	0.257
GGAAGCUAUAUAUCAAGAATT against Tcea1	0.69
GGAUGAGAACAACUCUGCUTT against Lrtm2	0.439
CCAUGUUCAGAAGAGAAUATT against Igsf11	-1.69

Sequence	z-score
GGCUUCGCUCUGGUUUACUTT against Rap1b	0.323
GCGAACAACCACGUUUUUCTT against Ddx18	0.388
CCACUGAUAACUCGAUUUGTT against Nrp1	-0.228
GCGAAGUUACUACAGACGUTT against Slc39a1	-0.124
CGAAAAAGGGCUUUUAACUTT against Ndufs1	0.757
GGAGAAUGAGUGGUAUCUGTT against Msh2	-1.48
GGAGAAACGAAAAGACUCUTT against Brpf1	-2.25 (active)
GAGAUGUCCGAAAUGCCAATT against Smco4	1.73
CCGAAGACUAGCUAAUUUUTT against Sult1c1	1.17
GGCUGAGAAAACCAAAGGGTT against Cfdp1	1.9
GGCACUGCUAUUAACUACATT against 4933414I15Rik	-0.906
GGACAGCUGGACCUAAAGGTT against Slco4a1	-0.417
GGCAAAGACAAGAAGCUGUTT against Drap1	-0.445
GCCACCUAAUUUACAAUCUTT against Ccn3	0.573
GGGACAUCAGAUUAUUCAUTT against Zfp87	1.43
GGCUGAGAACAAUAUGUAUTT against Ccdc80	0.323
GGGCUGCUAUUUUGAUGGUTT against Chrd	0.704
CGUUGUUUAUUCCAAAGAGTT against Runx1	0.44
CCACGUAUUGUUAGUAGAATT against Ei24	0.251
GCUAACCCUCGUUUAGAAGTT against Apol9b	0.529
CGACGAAGUGGUCGGAAUUTT against Cryzl1	2.1 (active)
GGAGAUGGCCACCUAUUUGTT against Csnk1g2	-0.325
GCUAAUAACUUUUCAGUGATT against Olfr381	0.549

Sequence	z-score
GGAUAUCACCCACAAUAAATT against Vps28	-0.653
GCUUCCAAUUACUUAUCCATT against Phc3	-0.0705
GUAUGAACCUAACACAUUCTT against Vmn1r188	0.493
GGUUUUCUACAGGAGAGACTT against 9430015G10Rik	1.33
GCACUUUAAGAUCAACCGGTT against Bcar3	0.521
GGGUUUAGAGACCCUGAGATT against Klc2	-2.09 (active)
GCCUGUCCACAUCACUGUATT against Tmem171	-0.16
GGAUGAGGUGAUUAAAGAATT against Cd9	2.38 (active)
GGUCCUAGGCCUACUCAUCTT against Cd46	-0.318
GUCACAGAAAGCUUAGUCCTT against Olfr427	-2.93 (active)
GGGUGACAUGAUUUUAACUTT against Fbh1	-0.727
CCAACAAUUCUGCCAAGACTT against Arrb2	-2.57 (active)
CCUUGCUCUUUCCAGCUCUTT against Olfr704	0.332
GGAUUUAACCCUGAGAUACTT against Grpel2	0.621
GCUCAACUUGGAAUUGGAGTT against Arhgap29	2.28 (active)
GGGUGCAUUUUAAAUACUATT against Spred2	0.73
CGUGUUCAGCGUAGAAACUTT against Ttll1	0.283
GGCAGCUGUUAUGCUUUUCTT against Cd302	0.822
CGUAUUGCCUUAGUGUAUGTT against Olfr433	-2.7 (active)
GGAGUCACACCUGAAUUGCTT against Cep89	0.129
CCUUGUCGAGCACAUGAGATT against Zfp69	0.0825
GGAGAUCUGUGAUGAGGUGTT against Nudt22	2.07 (active)
